A short description of test [1]: binders of probe aFSTL3 on microarray, primary screen, stem cell growth factor project, biochemical, small-molecule microarray, fluorescence 635/667 (AID 1064).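 Note: measures binding of the biotinylated anti-FSTL3 antibody to printed compounds.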 The note with it: higher = more signal.
Test [2] can be described thus: binders from COS7 lysate, DM2A8 probe, primary screen, torsin A project, cell lysate, small-molecule microarray, fluorescence 635/667 (AID 1065). To be noted: higher = more signal, COS7 lysate expressing mutant human TOR1A.
The nature of test [3]: binders of probe aFGF2 on microarray, primary screen, stem cell growth factor project, biochemical, small-molecule microarray, fluorescence 635/667 (AID 1067).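 Note: measures binding of biotinylated aFGF2 protein to printed compounds on slides; z-score merges feature fluorescence and signal-to-noise across triplicate slides.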 To be noted: higher = more signal.
Test [4] in a line: binders of probe aFGF10 on microarray, primary screen, stem cell growth factor project, biochemical, small-molecule microarray, fluorescence 635/667 (AID 1071).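 Note: score merges 667 nm spot intensity and signal to noise from triplicate slides.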 To be noted: higher = more signal.
Test [5] addresses Neurogenic locus notch homolog protein 2 (Homo sapiens) (UniProt Q04721). Put plainly: Notch2 binders on small-molecule microarrays, primary screen, biochemical, small-molecule microarray, 635 nm fluorescence, stem cell growth factors (AID 1073). To be noted: Notch2 binding, higher = more signal.
The target of test [6] is Pro-neuregulin-1, membrane-bound isoform (Homo sapiens) (UniProt Q02297). The test can be described thus: NRG1 binders on small-molecule microarrays, primary screen, psychiatric disease protein project, biochemical, small-molecule microarray, fluorescence 635/667 (AID 1075).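 Note: score combines 667 nm spot fluorescence with signal to noise.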 The note with it: NRG1 binding, 635 nm fluorescence, higher = more signal.
Test [7] relates to Neuregulin-1 EGF-like domain. Put plainly: binders of neuregulin-1 EGF-like domain, primary screen, biochemical, small-molecule microarray, 635 nm fluorescence (AID 1081).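 Note: binding of the protein to compounds printed on small-molecule microarray slides.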 To be noted: small-molecule microarray binding, higher = more signal.
Test [8] in a line: FRG1 promoter luciferase signal modulators, primary screen, FRG1 inhibition for FSHD, cell-based, C2C12 myotubes, firefly/Renilla luciferase, luminescence (AID 1084). The note with it: higher = more signal, called active from +8 up or from −8 down.
Test [9] is described as follows: binders of probe aFST on microarray, primary screen, stem cell growth factor project, biochemical, small-molecule microarray, fluorescence 635/667 (AID 1086).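 Note: score merges 667 nm fluorescence with signal-to-noise of each printed compound spot.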 To be noted: higher = more signal.
Test [10] can be described thus: binders of probe aHhip on microarray, primary screen, stem cell growth factor project, biochemical, small-molecule microarray, fluorescence 635/667 (AID 1087).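 Note: score merges spot fluorescence at 667nm with spot signal to noise ratio.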 The note with it: higher = more signal.
In test [11] the test system is PRMT1 (protein arginine N-methyltransferase 1). The test can be described thus: PRMT1 binders on small-molecule microarrays, primary screen, biochemical, small-molecule microarray, 635 nm fluorescence (AID 1088).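 Note: binding of Prmt1 protein to compounds spotted on small-molecule microarray slides.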 To be noted: small-molecule microarray binding, higher = more signal.
Test [12] can be described thus: yeast growth modulation, basal conditions, primary screen, YJM789 clinical isolate, OD600, 24 h (AID 1089).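 Note: growth of clinical yeast isolate S. cerevisiae YJM 789 seeded 1000 cells per well; test concentration not given here.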 The note with it: S. cerevisiae YJM789 growth, higher = more signal, called active from +8 up or from −8 down.
A short description of test [13]: fission yeast growth modulation, primary screen, strain 972, OD600, 24 h, no modulator (AID 1090).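 Note: basal condition with compound alone and no growth modifier present; test concentration not given here.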 The note with it: S. pombe 972 growth, higher = more signal, called active from +8 up or from −8 down.
Test [14] can be described thus: S. cerevisiae growth modulation with rapamycin, primary screen, strain BY4716, OD600, 96 h (AID 1091). Note: test concentration not given here. The note with it: higher = more signal, called active from +8 up or from −8 down.
Test [15] has as its target Torsin-1A-interacting protein 2 (Homo sapiens) (UniProt Q8NFQ8). The test can be described thus: LULL1 binders on small-molecule microarray, primary screen, cell lysate, human LULL1 lysate, 635/667 nm fluorescence (AID 1092).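 Note: probe is lysate of COS7 cells overexpressing human LULL1; score merges per-feature 667 nm fluorescence with signal-to-noise.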 The note with it: hLULL1 lysate binding, 635 nm fluorescence, higher = more signal.
Test [16] can be described thus: E. coli growth modulation, two-sided OD650, primary screen, E. coli filamentation project, strain DRC41, 24 h (AID 1093).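 Note: MC1000 strain lacking acrAB efflux and sulA so SOS filamentation is blocked; test concentration not given here.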 To be noted: OD650, 24 h, higher = more signal, called active from +8 up or from −8 down.
The nature of test [17]: small-molecule microarray binders of probe aLefty2, primary screen, biochemical, biotinylated probe, 635/667 nm fluorescence (AID 1094).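 Note: score merges spot fluorescence near 667 nm with spot signal-to-noise ratio.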 The note with it: higher = more signal.
For test [18], the system named is Noggin (protein binding on small-molecule microarray). The test can be described thus: Noggin binders on small-molecule microarray, primary screen, biochemical, 635/667 nm fluorescence (AID 1095).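 Note: score merges 667 nm feature fluorescence with signal to noise over triplicate slides.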 The note with it: 635 nm fluorescence, higher = more signal.
In test [19] the target is Neurogenic locus notch homolog protein 3 (Homo sapiens) (UniProt Q9UM47). Put plainly: NOTCH3 binders on small-molecule microarray, primary screen, biochemical, 635/667 nm fluorescence (AID 1096). To be noted: NOTCH3 binding, 635 nm fluorescence, higher = more signal.
A short description of test [20]: small-molecule microarray binders of probe aEGFR, primary screen, biochemical, biotinylated probe, 635/667 nm fluorescence (AID 1097).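 Note: probe is a biotinylated anti-EGFR antibody binding compounds printed on slides; score combines fluorescence near 667 nm and signal to noise of each spot.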 To be noted: higher = more signal.

This is an account of results in PubChem BioAssay.

SMILES strings stand for the structures. Active and inactive are the calls of the source.

Sequence of Neurogenic locus notch homolog protein 2 (Homo sapiens) (Q04721 whole entry, looked up, canonical isoform): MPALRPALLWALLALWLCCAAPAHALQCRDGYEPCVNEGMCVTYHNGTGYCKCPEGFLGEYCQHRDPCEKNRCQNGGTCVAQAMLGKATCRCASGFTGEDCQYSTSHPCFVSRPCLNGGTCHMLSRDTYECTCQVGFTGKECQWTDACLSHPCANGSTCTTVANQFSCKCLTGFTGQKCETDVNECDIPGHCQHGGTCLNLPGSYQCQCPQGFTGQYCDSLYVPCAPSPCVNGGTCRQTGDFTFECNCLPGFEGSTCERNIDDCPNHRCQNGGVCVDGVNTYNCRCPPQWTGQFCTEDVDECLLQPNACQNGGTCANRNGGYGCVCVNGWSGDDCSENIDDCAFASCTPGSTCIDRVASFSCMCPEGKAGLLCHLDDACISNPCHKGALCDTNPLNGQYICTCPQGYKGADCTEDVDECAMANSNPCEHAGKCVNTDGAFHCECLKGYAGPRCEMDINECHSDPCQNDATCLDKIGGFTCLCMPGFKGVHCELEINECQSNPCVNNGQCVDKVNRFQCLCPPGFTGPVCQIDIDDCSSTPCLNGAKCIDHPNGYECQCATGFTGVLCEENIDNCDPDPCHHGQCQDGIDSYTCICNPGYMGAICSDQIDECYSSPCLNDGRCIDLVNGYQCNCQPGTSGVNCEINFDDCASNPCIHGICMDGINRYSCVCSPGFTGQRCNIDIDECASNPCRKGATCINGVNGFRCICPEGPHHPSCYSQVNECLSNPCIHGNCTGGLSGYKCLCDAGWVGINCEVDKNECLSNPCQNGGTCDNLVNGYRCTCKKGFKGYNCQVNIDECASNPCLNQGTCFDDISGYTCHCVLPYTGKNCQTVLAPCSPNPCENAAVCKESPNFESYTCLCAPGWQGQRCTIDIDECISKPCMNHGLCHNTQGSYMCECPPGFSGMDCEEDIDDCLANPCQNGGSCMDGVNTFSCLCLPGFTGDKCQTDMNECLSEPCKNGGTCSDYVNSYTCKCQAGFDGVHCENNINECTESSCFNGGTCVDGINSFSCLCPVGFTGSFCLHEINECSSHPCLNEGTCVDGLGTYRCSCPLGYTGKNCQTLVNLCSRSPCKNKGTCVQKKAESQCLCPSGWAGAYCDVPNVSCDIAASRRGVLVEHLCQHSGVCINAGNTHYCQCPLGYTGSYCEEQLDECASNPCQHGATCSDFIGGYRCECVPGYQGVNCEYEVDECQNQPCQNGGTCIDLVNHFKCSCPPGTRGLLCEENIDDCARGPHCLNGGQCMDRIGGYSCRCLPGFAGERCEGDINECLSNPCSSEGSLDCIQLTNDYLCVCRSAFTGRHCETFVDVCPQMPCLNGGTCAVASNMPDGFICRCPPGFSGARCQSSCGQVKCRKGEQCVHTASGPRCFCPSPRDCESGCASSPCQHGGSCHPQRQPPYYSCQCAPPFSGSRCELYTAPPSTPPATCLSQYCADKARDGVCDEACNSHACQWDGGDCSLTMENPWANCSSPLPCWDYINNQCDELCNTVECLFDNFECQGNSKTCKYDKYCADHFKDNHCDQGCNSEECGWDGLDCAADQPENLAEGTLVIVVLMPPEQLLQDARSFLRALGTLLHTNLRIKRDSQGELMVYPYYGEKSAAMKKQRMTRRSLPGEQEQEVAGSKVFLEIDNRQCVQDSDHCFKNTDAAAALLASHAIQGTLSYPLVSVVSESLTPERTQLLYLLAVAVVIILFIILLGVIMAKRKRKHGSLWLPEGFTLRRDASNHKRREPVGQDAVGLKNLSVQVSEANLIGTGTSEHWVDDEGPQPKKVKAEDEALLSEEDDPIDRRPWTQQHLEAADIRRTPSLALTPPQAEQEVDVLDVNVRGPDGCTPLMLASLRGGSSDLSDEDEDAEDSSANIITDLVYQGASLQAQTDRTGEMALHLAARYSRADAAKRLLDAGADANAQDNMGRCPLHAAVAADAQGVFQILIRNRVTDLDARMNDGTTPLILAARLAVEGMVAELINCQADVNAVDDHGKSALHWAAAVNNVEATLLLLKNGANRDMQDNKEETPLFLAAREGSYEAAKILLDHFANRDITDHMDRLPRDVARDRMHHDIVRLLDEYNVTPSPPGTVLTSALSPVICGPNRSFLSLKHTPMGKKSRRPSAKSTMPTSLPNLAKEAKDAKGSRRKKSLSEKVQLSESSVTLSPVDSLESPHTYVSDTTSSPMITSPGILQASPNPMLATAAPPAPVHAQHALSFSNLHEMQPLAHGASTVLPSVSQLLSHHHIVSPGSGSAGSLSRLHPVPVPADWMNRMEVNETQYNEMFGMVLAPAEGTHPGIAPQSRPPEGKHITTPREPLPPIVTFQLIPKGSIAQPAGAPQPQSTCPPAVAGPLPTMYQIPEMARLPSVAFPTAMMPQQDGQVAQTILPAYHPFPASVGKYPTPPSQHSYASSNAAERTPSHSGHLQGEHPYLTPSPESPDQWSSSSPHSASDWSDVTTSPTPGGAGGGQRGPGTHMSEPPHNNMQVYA
Sequence of Torsin-1A-interacting protein 2 (Homo sapiens) (Q8NFQ8 whole entry, looked up): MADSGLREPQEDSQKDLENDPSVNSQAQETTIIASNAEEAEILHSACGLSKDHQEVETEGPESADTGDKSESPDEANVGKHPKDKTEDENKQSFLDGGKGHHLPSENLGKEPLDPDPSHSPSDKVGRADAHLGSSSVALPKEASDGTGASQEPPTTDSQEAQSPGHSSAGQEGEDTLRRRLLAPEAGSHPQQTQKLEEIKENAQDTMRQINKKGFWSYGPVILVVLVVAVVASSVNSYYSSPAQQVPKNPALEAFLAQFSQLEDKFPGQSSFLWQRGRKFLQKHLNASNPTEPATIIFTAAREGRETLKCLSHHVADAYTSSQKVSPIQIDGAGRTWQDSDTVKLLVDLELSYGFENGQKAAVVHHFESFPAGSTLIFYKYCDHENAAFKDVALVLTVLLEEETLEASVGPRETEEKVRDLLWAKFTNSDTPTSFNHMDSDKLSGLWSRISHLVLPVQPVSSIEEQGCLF
Sequence of Pro-neuregulin-1, membrane-bound isoform (Homo sapiens) (Q02297 whole entry, looked up, the tested form may be a part, canonical isoform): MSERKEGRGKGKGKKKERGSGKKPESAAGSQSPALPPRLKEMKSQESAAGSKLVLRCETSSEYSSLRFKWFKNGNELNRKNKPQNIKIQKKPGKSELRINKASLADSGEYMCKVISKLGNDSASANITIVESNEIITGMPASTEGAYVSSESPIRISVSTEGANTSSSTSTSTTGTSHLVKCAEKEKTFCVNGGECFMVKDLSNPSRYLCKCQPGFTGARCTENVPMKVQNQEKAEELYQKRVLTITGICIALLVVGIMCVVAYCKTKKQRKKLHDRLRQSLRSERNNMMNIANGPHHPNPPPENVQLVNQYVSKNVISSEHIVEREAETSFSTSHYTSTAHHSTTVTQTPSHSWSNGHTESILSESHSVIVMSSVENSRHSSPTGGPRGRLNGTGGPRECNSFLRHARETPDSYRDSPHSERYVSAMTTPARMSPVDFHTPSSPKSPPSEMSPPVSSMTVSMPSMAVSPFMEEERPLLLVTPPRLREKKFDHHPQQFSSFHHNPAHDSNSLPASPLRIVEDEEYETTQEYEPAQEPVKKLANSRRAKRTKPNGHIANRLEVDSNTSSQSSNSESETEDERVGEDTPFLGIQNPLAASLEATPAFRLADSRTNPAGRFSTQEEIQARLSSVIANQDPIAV

On to `CCOC(=O)[C@@H]1CCCCN1C(=O)C(=O)OC`, for which the composite z-score in [1] was 0.0188; in test [2], 0.188; in [3] it was -0.0593; in test [4], 0.453; in test [5] it was 0.0842; in test [6], -0.0734. For the same compound, the composite z-score in test [7] is 0.33; in test [9], 0.115; in [10] it was -0.342; in [11] it was 0.828; in [15], 0.377; in test [17], -0.0728. Besides, the composite z-score in test [18] is 0.415; in [19] it was 0.717; in test [20], -0.133. Further, the z-score in test [8] was 0.148 (inactive); in [12] it was 0.0293 (inactive); in [13] it was 0.656 (inactive); in test [14] it was -0.131 (inactive); in test [16] it was 0.66 (inactive).
For `C[N+](C)(C)CCCCCCNC(=O)[C@@H]1C[C@@H]2C(=O)N3CCC[C@H]3C(=O)N2[C@@H]1c1ccc(O)cc1`, the composite z-score was -0.138 in test [1]; 1.74 in test [2]; -0.0788 in test [3]; 0.571 in [4]; 0.43 in test [5]; 0.317 in [6]. The composite z-score was 1.34 in test [7]; 0.648 in test [9]; 0.21 in [10]; 1.43 in test [11]; 2.9 in [15]; -0.0216 in [17]. Also, the composite z-score in test [18] came out at 1.4; in [19], 1.03; in [20], 0.0401. Also, the z-score is 3.36 (inactive) in test [8]; -0.913 (inactive) in test [12]; 0.214 (inactive) in [13]; -0.696 (inactive) in test [14]; 0.2 (inactive) in test [16].
`CCCCCCCCCCC(O)C1C=CC2C(=O)N(c3ccccc3)C(=O)C2N1Nc1ccc(C#N)cc1` (stereo not given): the composite z-score is 0.356 in [1]; 0.179 in test [2]; -0.0262 in [3]; 0.696 in test [4]; 1.18 in test [5]; 1.73 in test [6]. The composite z-score in test [7] was 0.98; in test [9], 0.647; in test [10], 0.0626; in [11], 1.37; in test [15], 3.36; in test [17], 0.12. For the same compound, the composite z-score in test [18] came out at 0.0931; in test [19], 1.09; in test [20], 0.0288. Besides, the z-score is 1.05 (inactive) in [8]; 0.614 (inactive) in test [12]; 0.53 (inactive) in [13]; 2.57 (inactive) in [14]; -0.983 (inactive) in [16].
On to `CC(C)[Si]1(C(C)C)OCc2cc(C3CC3)nc(-c3ccc(Oc4ccccc4)cc3)c21`, for which the composite z-score was -0.0872 in test [1]; -0.502 in test [2]; -0.207 in [3]; -0.18 in [4]; -0.393 in test [5]; -0.65 in [6]. Moreover, the composite z-score is -0.791 in test [7]; -0.15 in test [9]; -0.469 in test [10]; -0.834 in [11]; -0.229 in [15]; -0.13 in test [17]. Also, the composite z-score is -0.27 in test [18], -0.488 in test [19] and -0.062 in test [20]. For the same compound, the z-score in test [8] is -0.343 (inactive); in test [12], 1.95 (inactive); in [13], 1.12 (inactive); in [14], 2.1 (inactive); in test [16], -0.26 (inactive).
For `O=C(NCCN1CCOCC1)[C@@H]1c2ccccc2C(=O)N(C2Cc3ccccc3C2)[C@H]1c1ccc(CO)cc1`, the composite z-score in test [1] is 0.704; in [2], 0.0352; in test [3], -0.163; in [4], -0.465; in [5] it was -0.168; in test [6], 0.855. Also, the composite z-score is 1.25 in [7]; -0.768 in [9]; -0.173 in test [10]; 0.925 in [11]; 3.2 in test [15]; -0.0145 in [17]. For the same compound, the composite z-score in test [18] was -0.398; in test [19] it was 0.123; in test [20] it was -0.214. In addition, the z-score in test [8] was -1.39 (inactive); in test [12], -2.95 (inactive); in test [13], -0.534 (inactive); in test [14] it was -0.979 (inactive); in test [16], 1.78 (inactive).
